FLuc counter: firefly luciferase modulation, counter-screen for miR-21 project. P08659. purified FLuc, Km substrates, luminescence inhibition. Potency, µM (doses to about 57.5 µM), inactives show at the top dose activity change, negative = inhibition, most hits filed as inhibitors. 6.9% of 360,000 active;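 also: plate controls were vehicle for no effect and reference inhibitor for full effect; nearly all actives have a fitted effect of over 55% in size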
Target sequence (P08659 whole entry, looked up): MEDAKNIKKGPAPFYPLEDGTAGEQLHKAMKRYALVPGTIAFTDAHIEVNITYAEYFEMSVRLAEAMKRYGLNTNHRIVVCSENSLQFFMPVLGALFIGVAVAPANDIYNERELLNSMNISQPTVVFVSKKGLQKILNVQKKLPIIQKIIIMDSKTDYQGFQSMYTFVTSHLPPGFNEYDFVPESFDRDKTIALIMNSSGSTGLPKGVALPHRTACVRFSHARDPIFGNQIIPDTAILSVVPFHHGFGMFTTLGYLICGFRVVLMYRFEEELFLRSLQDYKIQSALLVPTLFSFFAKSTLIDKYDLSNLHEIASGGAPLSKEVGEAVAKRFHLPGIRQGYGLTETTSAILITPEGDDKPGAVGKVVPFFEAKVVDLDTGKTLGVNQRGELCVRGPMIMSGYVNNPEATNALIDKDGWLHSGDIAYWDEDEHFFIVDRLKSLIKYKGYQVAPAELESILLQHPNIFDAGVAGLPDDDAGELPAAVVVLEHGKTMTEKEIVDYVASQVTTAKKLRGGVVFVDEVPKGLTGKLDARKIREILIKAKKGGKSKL
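Purified P. pyralis luciferase (10nM final) with 10uM D-luciferin and 10uM ATP (Km levels) in 50mM Tris acetate pH 7.5, 10mM Mg acetate, 0.01% Tween-20, 0.05% BSA; qHTS 6-point titration, ~60 µM downward; luminescence read.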
NPC1 promoter act: activators of NPC1 promoter; 2.4% of 320,000 active; Huh7 NPC1 promoter luciferase reporter, 24 h; Potency, µM (top dose mostly 9.22 µM), without a hit: top-dose activation, hits mostly activators; also: % of control where 0% means no effect; nearly all actives have a fitted effect of over 60% in size
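Huh7 reporter cells (NPC1 promoter driving luciferase) are dosed with compound for 24 h at 37 °C, 5% CO2; luciferase detection reagent is then added and luminescence measured after 10 min at ambient temperature.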
Luc counter: blocks Kinase-Glo luciferase, a counter-screen artifact; Kinase-Glo luciferase, ATP luminescence, 8 min; Potency, µM (series often up to 38.3 µM), inactives show top-dose activity change, negative = inhibition, usual class: inhibitors; 0.28% of 200,000 active; also: % is scaled to controls: 0 for no effect and ±100 for the full control effect; nearly all actives have a fitted effect of over 60% in size
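Recombinant Kinase-Glo luciferase, 10 uM ATP (linear range), luciferin; imidazole pH 7.2 / KCl / MgCl2 / Tween / BSA buffer; 8 min RT; luminescence.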
Rab9 promoter act: Rab9 promoter activation; Huh7 Rab9 promoter-luciferase reporter, luminescence, 24 h; Potency, µM (top dose mostly 9.22 µM), inactives show at the highest dose activation, negative = inhibition, usual class: activators; 2.8% of 320,000 active; also: % of control where 0% means no effect; nearly all actives have a fitted effect of over 60% in size
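Cells were plated at 1500 per well in reduced-serum medium with 10% FBS and left 2 h. Compound in DMSO was then added for 24 h at 37 °C. Reporter signal was read by luminescence after 10 min with luciferase detection reagent.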
ELG1 genotox: genotoxicity induction in ELG1-luciferase HEK293T cells. AID 504466. Potency, µM (doses to about 46 µM), for the others: at the top dose activity change, positive = activation, actives largely listed as activators. HEK293T ELG1-luciferase reporter, luminescence, 16 h. 1.3% of 330,000 active; also: % of control where 0% means no effect; nearly all actives have a fitted effect of over 60% in size
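Screening used a luciferase reporter fused to human ELG1 in HEK293T cells. Luminescence was read on a CCD plate imager after 16 hr exposure and 30 min ONE-Glo incubation.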
SMN2 splice up: SMN2 splice variant enhancement | Potency, µM (top dose mostly 46.1 µM), for inactives: at the highest dose activity change, positive = activation, hits mostly activators | 2.8% of 210,000 active | HEK293 SMN2-luciferase splicing reporter, luminescence, 30-36 h; also: % of control where 0% means no effect; nearly all actives have a fitted effect of over 55% in size
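HEK293 cells carry an SMN2 minigene-luciferase reporter in which exon 7 inclusion puts luciferase in frame. Cells were seeded at 2000 cells/well, attached for 10-12 hours, then exposed to compounds for 30-36 hours at 37C before ONE-Glo luminescence.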
Active calls of the source: *; [ ] = another dose, or the depositor's remark. In the library only some 7.5% were active in any assay of this set; here they are far more common. Calls follow the shape of the dose curve; as a rule, active = well fitted curve in the direction sought with a large enough effect; inconclusive = small, poorly fitted or top-dose-only effect, or another doubt; inactive = no such curve, though single readings can be large; an effect the other way counts as inactive or inconclusive. Potency is read from the fitted curve at half-maximal effect.

c1ccc(C2=Nc3ccccc3OC2)cc1 was read as FLuc counter 3µM*, NPC1 promoter act inconclusive, Luc counter -29%, Rab9 promoter act 3.5µM*, ELG1 genotox 7% and SMN2 splice up 13%.
Cc1ccc(-c2cc(C(=O)N/N=C/c3ccco3)[nH]n2)cc1 was read as FLuc counter 21µM*, NPC1 promoter act -1%, Luc counter -3%, Rab9 promoter act 15%, ELG1 genotox 9% and SMN2 splice up 16%.
CCCC(=O)Nc1ccc(C(=O)COC(=O)C2=COCCO2)cc1 was read as FLuc counter inconclusive, NPC1 promoter act 1%, Rab9 promoter act 22% and ELG1 genotox 4%.
For CCOc1ccccc1NC(=O)c1nnn(CC(=O)Nc2ccc3c(c2)OCO3)c1N the results were FLuc counter -18%, NPC1 promoter act -2%, Rab9 promoter act -4% and ELG1 genotox 3%.
For CCC(=O)N1CCc2cc(CNC(=O)c3ccc(F)cc3)ccc21 the results were FLuc counter -18%.
Screening CCOC(=O)c1c(C)[nH]c(C(=O)COC(=O)CNC(=O)c2ccccc2Cl)c1C returned FLuc counter 11µM*, NPC1 promoter act 25%, Luc counter 2%, Rab9 promoter act inconclusive and ELG1 genotox inconclusive.
For CCC(CO)NC(=O)C(=O)Nc1c2c(nn1-c1ccc(F)cc1)CSC2 (centres undefined) the results were FLuc counter -15%.
Screening COc1ccccc1N(C)S(=O)(=O)c1ccc(C(=O)N2CCCc3ccccc32)cc1 returned FLuc counter 0%, NPC1 promoter act -6%, Rab9 promoter act -2% and ELG1 genotox -15%.
COc1ccc(C(=O)Nc2nnc(SCC(=O)NC3CC3)s2)cc1 was read as FLuc counter 1.2µM*, NPC1 promoter act 1.4µM*, Rab9 promoter act 2.5µM* and ELG1 genotox inconclusive.
Screening CCc1ccc(-n2nc3cc(C)c(NC(=O)c4cc(Cl)ccc4OC)cc3n2)cc1 returned FLuc counter -19% and SMN2 splice up 7%.
For Cc1cc(C)n2nc(SCc3nnc(SCc4ccccc4Cl)s3)nc2n1 the results were FLuc counter 17µM*, NPC1 promoter act -3%, Luc counter 4%, Rab9 promoter act -4%, ELG1 genotox -1% and SMN2 splice up -56%.
`CC(NC(=O)Nc1ccc2c(c1)OCO2)C1CCCO1` (centres undefined) gave FLuc counter 17µM*, NPC1 promoter act inconclusive, Luc counter 1%, Rab9 promoter act inconclusive, ELG1 genotox 13% and SMN2 splice up inconclusive.
Screening COc1cccc(/C=N/NC(=O)C[n+]2ccccc2)c1OC returned FLuc counter -1%, NPC1 promoter act 0%, Luc counter 0%, Rab9 promoter act -3%, ELG1 genotox -3% and SMN2 splice up -6%.
Cc1cc(C(=O)Nc2nnc(C(F)(F)F)s2)cs1 was read as FLuc counter 12µM*, NPC1 promoter act inconclusive, Rab9 promoter act inconclusive and ELG1 genotox 0%.
CCOC(=O)c1c(C)n(-c2ccccc2)c2ccc(OC(=O)c3cccc(OC)c3OC)cc12 was read as FLuc counter -13% and SMN2 splice up -3%.
S=C(Nc1ccc(Oc2ccccc2)cc1)NC1CCCC1 was read as FLuc counter inconclusive, NPC1 promoter act 2%, Luc counter 6%, Rab9 promoter act -6%, ELG1 genotox 0% and SMN2 splice up inconclusive.
Screening O=C(N/N=C/c1cc([N+](=O)[O-])ccc1O)NC12CC3CC(CC(C3)C1)C2 returned FLuc counter inconclusive, NPC1 promoter act 14%, Luc counter 4%, Rab9 promoter act -2%, ELG1 genotox 15µM* and SMN2 splice up -36%.
For Cc1cccc(Oc2ccc(Cl)cc2N)c1 the results were FLuc counter 17µM*, NPC1 promoter act 14%, Luc counter -2%, Rab9 promoter act 23%, ELG1 genotox 2% and SMN2 splice up 17%.
CC1CCCN(C(=O)c2cc3c(=O)n4ccccc4nc3s2)C1 (centres undefined) was read as FLuc counter 17µM*, NPC1 promoter act inconclusive, Rab9 promoter act inconclusive and ELG1 genotox 16µM*.
O=C(/C=C/c1ccc(Cl)cc1)N1CCOCC1 was read as FLuc counter 27µM*, NPC1 promoter act inconclusive, Rab9 promoter act inconclusive and ELG1 genotox -6%.
For COc1cccc(C(=O)Nc2ccc(C(=O)O)cc2)c1 the results were FLuc counter inconclusive, NPC1 promoter act 6%, Rab9 promoter act 0% and ELG1 genotox 1%.
For O=C1NC(=S)S/C1=C\C=C\c1ccc([N+](=O)[O-])o1 the results were FLuc counter 24µM*, NPC1 promoter act -43%, Rab9 promoter act -49% and ELG1 genotox inconclusive.
For CC(=O)c1cccc(NC(=O)C2CCN(C(=O)c3cnn(-c4ccccc4)c3-n3cccc3)CC2)c1 the results were FLuc counter -3% and SMN2 splice up -21%.
Fc1ccc(CSc2nc3ccccc3[nH]2)cc1 was read as FLuc counter 4.8µM*, NPC1 promoter act 2.8µM*, Luc counter -16%, Rab9 promoter act 1.4µM*, ELG1 genotox inconclusive and SMN2 splice up 11µM*.
For CC(C)=NNc1nc(-c2ccccc2)c(C)s1 the results were FLuc counter inconclusive, NPC1 promoter act 1%, Luc counter -2%, Rab9 promoter act -1%, ELG1 genotox -3% and SMN2 splice up -10%.
CN(C)S(=O)(=O)c1ccc2nc(NC(=O)c3cccs3)sc2c1 was read as FLuc counter 1.2µM*, NPC1 promoter act 1.4µM*, Luc counter -1%, Rab9 promoter act 0.89µM*, ELG1 genotox 2.3µM* and SMN2 splice up 11µM*.
For COc1cc(OC)cc(C(=O)Nc2cccc(-c3cn4cccnc4n3)c2)c1 the results were FLuc counter -17%.
`Cc1cc(C(=O)OC2CCOC2=O)c2ccccc2n1` (centres undefined) gave FLuc counter 1%, NPC1 promoter act 2%, Luc counter 0%, Rab9 promoter act -1%, ELG1 genotox -1% and SMN2 splice up -11%.
CC1CCCN(C(=O)CNC(=O)c2cccs2)C1 (centres undefined) was read as FLuc counter inconclusive, NPC1 promoter act 4µM*, Rab9 promoter act inconclusive and ELG1 genotox 22%.

Assay outcomes as filed in PubChem.
